Shown are actives, neighbours in structure and some others; about 9.9% of the full set was active somewhere.
IL-1B inflam inh: inflammasome signaling inhibition, IL-1 beta readout. THP-1 LPS/ATP IL-1B secretion, AlphaLISA, 16 h; hits give low values. activity change, % at 57.5 µM. actives 4.7% (n = 360,000). AID 743279; in the data active = activity change below about -50%; inconclusive = mostly about -30% to -49%; note: % is set by controls: 0 for no effect and ±100 for the full control effect
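THP-1 cells pretreated 1 hr with compounds (up to 57.5 uM final), then stimulated with LPS (250 ng/mL final) plus ATP (1.25 mM final); secreted IL-1B measured by AlphaLISA after 16 hr, decreased signal indicating inhibition.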
KB-3-1 tox: kills parental KB-3-1 adenocarcinoma cells; KB-3-1 viability, CellTiter-Glo ATP luminescence, 72 h; Potency, µM (highest dose often 46.1 µM), hits mostly cytotoxic; actives 1.4% (n = 400,000); AID 1347075; note: potency is the fitted concentration of half-maximal effect; % is set by controls: 0 for no effect and ±100 for the full control effect; nearly all actives have a fitted effect of over 60% in size
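Cytotoxicity in the drug-sensitive parental line KB-3-1 was scored as loss of CellTiter-Glo luminescence following 72 h incubation with compound. Values come from curve fitting of normalized concentration-response data.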
SW480 rereplic: DNA re-replication induction in SW480 cells. Potency, µM (highest dose often 46.1 µM), inactives show at the highest dose re-replication activation, hits mostly activators. SW480 DNA re-replication, Hoechst DNA content imaging, 48 h. actives 1.8% (n = 340,000); note: potency is the fitted concentration of half-maximal effect; % of control where 0% means no effect; nearly all actives have a fitted effect of over 55% in size
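250 cells/well; 23 nL cpd via pin tool; 48 hr, 37 C, 5% CO2; Hoechst 40 min; imager read of total nuclear intensity, ex 405/em 500-530 nm.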
MCF10A rerep: inducers of DNA re-replication in MCF 10A breast cells; MCF 10A DNA re-replication, Hoechst nuclear intensity, 48 h; Potency, µM (series often up to 46.1 µM), without a hit: at the highest dose activity, positive = re-replication, actives largely listed as activators; actives 2.9% (n = 350,000); AID 624296; note: potency is the fitted concentration of half-maximal effect; % of control where 0% means no effect; nearly all actives have a fitted effect of over 50% in size
KB-V1 MDR tox: KB-V1 MDR subline cytotoxicity | KB-V1 MDR cells viability, CellTiter-Glo, 72 h | Potency, µM (series often up to 46.1 µM), hits mostly cytotoxic | actives 3.4% (n = 400,000) | AID 1347076; note: potency is the fitted concentration of half-maximal effect; % is set by controls: 0 for no effect and ±100 for the full control effect; nearly all actives have a fitted effect of over 60% in size
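qHTS viability screen in drug-selected KB-V1 MDR cells: 72 h compound treatment at 37 degrees C, ATP luminescence end point.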
* = called active by the depositor; i = inactive; ? = inconclusive; . = not tested or not shown. Unless noted, calls come from the whole dose curve; as a rule, active = well fitted curve in the direction sought with a large enough effect; inconclusive = small, poorly fitted or top-dose-only effect, or another doubt; inactive = no such curve, though single readings can be large; an effect the other way counts as inactive or inconclusive.

SMILES	IL-1B inflam inh	KB-3-1 tox	SW480 rereplic	MCF10A rerep	KB-V1 MDR tox
Nc1c(C(=O)NCC2CCCO2)c2nc3ccccc3nc2n1/N=C/c1ccncc1 (stereo unspecified)	0	i	-3%	25%	i
COc1ccc(-c2cc(=O)c3c(C)cc(O)cc3o2)cc1	-8	i	1%	-4%	2.6µM*
Clc1ccc(-c2nnc(-c3ccc4ccccc4c3)o2)cc1	-17	i	-3%	13%	i
CC(C)C1N(C(=O)N2CCOCC2)CCN1S(=O)(=O)c1ccccc1 (stereo unspecified)	7	i	2%	-9%	i
COCCCNC(=S)N(Cc1ccccc1)Cc1nc2ccccc2c(=O)[nH]1	23	i	0%	-5%	i
NC(COCc1ccccc1)c1csc(NC(=O)Nc2cccc(Cl)c2)n1 (stereo unspecified)	-56*	i	.	.	i
CN(C)CCCNC(=O)/C(=C\C=C\c1ccccc1)NC(=O)c1ccc([N+](=O)[O-])cc1	-57*	i	?	6%	?
COc1ccc(OC)c(CN2C(=O)CSCC2(C)C(=O)Nc2c(C)cccc2C)c1 (stereo unspecified)	-67*	i	.	.	i
Cn1ccnc1COc1ccc(/C=N/O)cc1	7	i	-3%	12%	i
CCc1nc2ccc(C(=O)NCc3ccc(N(C)C)cc3)cc2nc1CC	.	i	.	.	i
O=[N+]([O-])c1cccnc1N1CCC(c2cc(-c3ccc(Cl)cc3)n[nH]2)CC1	-85*	?	?	?	?
CCN1C(=O)C(O)(CC(=O)/C=C/C=C/c2ccccc2)c2ccccc21 (stereo unspecified)	?	i	-4%	?	i
Cn1nnnc1Sc1ncnc2scc(-c3ccc([N+](=O)[O-])cc3)c12	.	?	21%	2.6µM*	i
Cc1cccc(NC(=O)C(=O)NCC2CCCO2)c1 (stereo unspecified)	-7	i	-9%	1%	i
CC(=O)c1ccc(NC(=O)c2cc(-c3ccc(Cl)c(Cl)c3)on2)cc1	.	i	.	.	?
Cc1csc(=O)n1CCC(=O)OCC(=O)Nc1ncc(Cl)cc1Cl	14	i	-2%	0%	i
CCC[C@H]1CN(c2ccc(OC)cc2)C(=O)[C@@H]1CC(=O)NC	18	i	.	.	i
c1ccc(Nc2scc(-c3ccccc3)[n+]2Cc2ccco2)cc1	10	?	-6%	5%	?
Cc1ccc(-n2c(C)cc(C(=O)CSc3nncs3)c2C)cc1	-3	23µM*	-2%	-2%	?
CC(=O)c1ccc(Oc2cc(C)nc(NCc3ccccc3)n2)cc1	21	?	-5%	11%	16µM*
COCCn1c(SCC(=O)NC(=O)NC2CCCC2)nc2ccccc2c1=O	-7	i	11%	-6%	i
COc1ccc(CN2CCN(Cc3cc(=O)oc4cc(C)ccc34)CC2)c(OC)c1OC	-1	i	10%	6.5µM*	i
COCCCNC(=O)c1c(N)n(/N=C/c2cccs2)c2nc3ccccc3nc12	1	i	7.3µM*	?	i
O=C(Cn1cnc2ccccc21)Nc1ccc(SC(F)F)cc1	-61*	i	1%	11%	?
Cc1ccc2c(c1)N(C(=O)c1ccco1)C(C)(C)c1ssc(=S)c1-2	-25	i	-4%	-6%	9.2µM*
SMILES	IL-1B inflam inh	KB-3-1 tox	SW480 rereplic	MCF10A rerep	KB-V1 MDR tox
CC(NCCCSc1ccccc1)C(O)c1ccc(O)cc1 (stereo unspecified)	-18	i	.	.	i
Cc1ccc(Nc2nc(N)nc(CN3CCN(Cc4ccc5c(c4)OCO5)CC3)n2)cc1	?	i	1%	4%	?
Cc1sc(NC(=O)c2ccco2)c(C(c2ccncc2)N2CCOCC2)c1C (stereo unspecified)	18	i	10%	8%	i
O=C(c1ccco1)N1CCN(c2c([N+](=O)[O-])nn(-c3cccc(Cl)c3)[n+]2[O-])CC1	41	i	-4%	3%	i
COCc1cc(C)nc2sc(C(=O)Nc3ccccc3F)c(N)c12	0	?	12µM*	6.5µM*	i
Cc1nc2ccccc2n1Cc1ccccc1	53	i	-3%	-1%	?
Cc1sc2cc3c(c(C(=O)c4ccccc4)[n+]2c1C)-c1cccc2cccc-3c12	-97*	7.3µM*	?	12µM*	i
C[N+]1(CCCCSc2ccc(O)cc2)CCCCC1	33	18µM*	6%	21%	i
O=C(NCCCO)C(=O)Nc1ccc2c(c1)N(S(=O)(=O)c1cccs1)CCC2	22	i	11%	14%	i
Cc1ccc(NC(=O)C(=Cc2ccc(C(=O)O)cc2)C(=O)Nc2ccc(C)cc2C)c(C)c1	-100*	?	18µM*	2.6µM*	?
CCn1c([N+](=O)[O-])nc2c1c(=O)[nH]c(=O)n2C	-99*	?	8.2µM*	5.8µM*	?
Cn1ccc(C(=O)N/N=C/c2c[nH]c3ccccc23)n1	-12	18µM*	-6%	3%	i
Clc1ccc(CNc2ccc(CNc3ncn[nH]3)cc2)cc1	1	?	3%	11%	18µM*
CCOc1ccc2[nH]c3c(NCCC(C)C)ncnc3c2c1	-68*	?	?	12µM*	i
N#Cc1cc2c(nc1SCC(=O)NCc1ccc3c(c1)OCO3)CCCCC2	0	i	-1%	?	13µM*
O=C(NCc1cccnc1)C(=O)NCC1OCCN1S(=O)(=O)c1ccc(Cl)cc1 (stereo unspecified)	24	i	13%	14%	i
COC(=O)[C@]12CCCCC=C1N(Cc1ccccc1)C(=O)[C@H](CC(=O)NCCc1ccccc1OC)C2	3	i	.	.	?
Cc1cc2c(cc1C)C(c1cccc(F)c1)CC(=O)N2 (stereo unspecified)	44	?	?	15%	?
Cc1cc(C)c2cc(CN(CCO)C(=O)Nc3ccc(Cl)cc3)c(=O)[nH]c2c1	-58*	i	?	?	i
CC(C)C(=O)COc1c2occc2cc2ccc(=O)oc12	-1	?	-2%	-2%	i
CC(C)(Cc1ccc(O)cc1)NC(=O)CC(=O)N/N=C/c1ccc(Cl)cc1	-4	?	?	13µM*	i
COc1ccc(CCNc2nc(-c3ccncc3)cs2)cc1OC	-21	i	-5%	0%	?
CCOc1cccc(N(C(=O)C2COc3ccccc3O2)C(C(=O)NC2CCCCC2)c2ccc(O)cc2)c1 (stereo unspecified)	-4	i	17%	?	i
